# In PubChem BioAssay (NCI):
# Compounds without any hit were thinned out: in the full panel of roughly 83,000, 20% have a hit.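 Growth was measured after 48 h exposure to one concentration of compound in 96-well plates. Values under 10 count as active.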 Values without a mark were called inactive. The source made the active and inactive calls.
# Tests used:
# Assay in all cases: NCI-60 one-dose screen, 48 h (100 = growth as untreated, 0 = no growth, -100 = all killed)
# Conditions in all cases: 10 µM unless noted
# [1] = system: NCI-H23 lung
# [2] = system: NCI-H226 lung
# [3] = system: NCI-H322M lung
# [4] = system: HOP-62 NSCLC
# [5] = system: NCI-H460 lung
# [6] = system: HOP-92 NSCLC
# [7] = system: NCI-H522 lung
# [8] = system: A549/ATCC NSCLC
# [9] = system: 786-0 renal
# [10] = system: DU-145 prostate
# [11] = system: K-562 leukemia
# [12] = system: MALME-3M melanoma
# [13] = system: MDA-MB-231 breast
# [14] = system: RXF 393 renal
# [15] = system: SF-268 CNS
# [16] = system: SF-295 CNS
# [17] = system: SF-539 CNS
# [18] = system: UACC-257 melanoma
# [19] = system: M14 melanoma
SMILES,growth [1],growth [2],growth [3],growth [4],growth [5],growth [6],growth [7],growth [8],growth [9],growth [10],growth [11] [%],growth [12],growth [13],growth [14],growth [15],growth [16],growth [17],growth [18],growth [19]
NC(=Nc1ccc(N)cc1)C(N)=Nc1ccc(N)cc1,108%,94.4%,105%,107%,106%,112%,111%,68.4%,99.6%,106%,81.7,135%,93.5%,84.1%,104%,111%,96.9%,31.8%,99.7%
Cc1nc(Nc2ccccn2)sc1C(=O)/C=C/c1ccc(Br)cc1,88.3%,85.6%,80%,63.4%,92%,96.3%,61.5%,86.2%,96.9%,66.7%,13.3,77.1%,71.1%,78.4%,78.8%,72.8%,84.7%,95.7%,80.7%
O=C(Nc1ccccn1)[C@H](O)[C@@H](O)C(=O)N1CCOCC1,106%,95.3%,115%,104%,105%,106%,102%,99.6%,107%,106%,115,114%,100%,119%,106%,109%,107%,101%,103%
CN1C(=O)CCC(N2C(=O)c3cccc(NCCOCCOCCNC(=O)c4cc5c(o4)C(=O)c4ccccc4C5=O)c3C2=O)C1=O (configuration not stated),-52.7% (active),-72.1% (active),-93% (active),-59.1% (active),-73.1% (active),65%,-35% (active),-45% (active),8.13% (active),-95.3% (active),10.5,-97.4% (active),-3.68% (active),-34.6% (active),-0.714% (active),-88.1% (active),-80.4% (active),-85.1% (active),-67.2% (active)
C=C(C)[C@@H]1CC[C@]2(C(=O)NCC(=O)O)CC[C@]3(C)[C@H](CC[C@@H]4[C@@]5(C)Cc6c([nH]c7ccccc67)C(C)(C)[C@@H]5CC[C@]43C)[C@@H]12,73.5%,87.8%,85.5%,58.5%,88.5%,81%,41.9%,67.1%,84.4%,93.5%,72.4,107%,92%,91.2%,76.1%,56.2%,56.3%,87.1%,86.9%
CCCCCCN(CCCCCC)CC(O)c1cccc2ccc(Cl)cc12 (configuration not stated),38.8%,85.6%,66.4%,31.8%,44%,3.01% (active),38.1%,67.2%,53.2%,61.8%,32.9,65.6%,43.3%,24.1%,121%,42%,65.5%,74.4%,63.3%
CC[C@@H](C[C@H](CCO)c1ccccc1)c1cc2ccccc2o1,92.7%,88%,92.9%,84.4%,100%,96.8%,77.5%,84.3%,91%,97.9%,77.7,103%,98%,96.9%,91.2%,99.5%,104%,96.9%,91.9%
CCn1c(Sc2nnc(Nc3ccccc3)s2)nc2c1c(=O)n(C)c(=O)n2C,88.2%,102%,91.4%,93.5%,106%,61.5%,114%,99.9%,93.2%,113%,114,94.9%,97.8%,91.4%,103%,91.9%,96.2%,97.4%,104%
